Results from PubChem BioAssay (NCI).
The panel holds about 83,000 compounds, 20% with a hit somewhere; the sample as a whole holds those more often.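 How to read the values: 0–100, growth inhibition (40 = 60% inhibited); 0, no net growth; -100 to 0, cell death (-40 = 40% of starting cells died; -100 = all dead).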 Values without a mark were called inactive. The source made the active and inactive calls. How the source made its calls: active means growth percent below 10; inactive means the rest.

Tests used:
Test in all cases: NCI-60 one-dose screen, 48 h (100 = growth as untreated, 0 = no growth, -100 = all killed)
Settings in all cases: 10 µM unless noted
[1] = system: RPMI-8226 leukemia
[2] = system: OVCAR-8 ovarian
[3] = system: OVCAR-5 ovarian
[4] = system: OVCAR-4 ovarian
[5] = system: SK-OV-3 ovarian
[6] = system: IGROV1 ovarian
[7] = system: HS 578T breast
[8] = system: NCI/ADR-RES ovarian
[9] = system: T-47D breast
[10] = system: BT-549 breast
[11] = system: MDA-MB-435 melanoma
[12] = system: SW-620 colon
[13] = system: MCF7 breast
[14] = system: HCT-116 colon
[15] = system: HCC-2998 colon
[16] = system: KM12 colon
[17] = system: OVCAR-3 ovarian

Structure (SMILES)	growth [1]	growth [2]	growth [3]	growth [4]	growth [5]	growth [6]	growth [7]	growth [8]	growth [9]	growth [10]	growth [11]	growth [12]	growth [13]	growth [14]	growth [15]	growth [16]	growth [17]
C=C(C)[C@@H]1CC[C@]2(C(=O)OCCCC[P+](c3ccccc3)(c3ccccc3)c3ccccc3)CC[C@]3(C)[C@H](CC[C@@H]4[C@@]5(C)CC[C@H](OC(=O)C(Cl)Cl)C(C)(C)[C@@H]5CC[C@]43C)[C@@H]12	-40% (active)	-1.54% (active)	-1.72% (active)	-0.103% (active)	-5.89% (active)	-23.3% (active)	-0.621% (active)	52.7%	-14.3% (active)	-71.6% (active)	-62.3% (active)	0.909% (active)	3.36% (active)	-76.3% (active)	-62.8% (active)	-54.8% (active)	–
Cc1cccc(C)c1NCc1nnc(-c2ccco2)o1	77.9%	98.2%	99.8%	101%	87%	85.3%	91.5%	97.3%	80.6%	99%	103%	93.8%	87.1%	84.1%	103%	91.6%	–
COc1ccccc1N1CCN(CCCOc2ccc(C(=O)/C=C3/C(=O)Nc4ccccc43)cc2)CC1	34.9%	65.9%	32.4%	45.2%	79.7%	67.7%	26.7%	73%	33.3%	68.1%	73%	70.6%	49.7%	34.4%	60.2%	59.4%	–
Cc1nnc(/N=C2\NC(=O)/C(=C/c3ccc(N(C)C)cc3)S2)s1	58.9%	78.6%	99.9%	75.4%	72%	60%	–	52.2%	73.6%	67.4%	9.37% (active)	66.9%	53.4%	54.6%	85.5%	46.1%	45.4%
COc1cc(C2=NN(C(C)=O)C(c3cccc(Nc4ccnc5cc(C(F)(F)F)ccc45)c3)C2)cc(OC)c1OC (stereo unspecified)	20.8%	56.1%	82.7%	52%	69.3%	62.4%	76.6%	53%	40.2%	46.2%	56.6%	66.1%	37.9%	48.4%	72.2%	64.8%	–
COc1ccc(Nc2nc(SCC(C)C)nc(-c3ccc(F)cc3)c2C#N)cc1	88%	89.4%	94.3%	80.9%	73.4%	71.4%	79.1%	40.3%	65%	75.5%	9.54% (active)	47.9%	29.1%	35.7%	92.8%	44.4%	–
COc1ccc2c(c1)Oc1nc(N)c(C#N)c(N)c1C2Sc1ccc(O)cc1 (stereo unspecified)	53.4%	102%	118%	88.8%	104%	62%	–	106%	50.7%	92.4%	–	68.6%	33.6%	89.6%	98.5%	97.9%	79.7%
CCOC(=O)CC[C@H](NC(=O)c1ccc(NC)c2ccccc12)C(=O)OCC	91.2%	94.7%	101%	104%	92.8%	105%	105%	104%	93.8%	100%	–	93.6%	94.7%	92%	115%	103%	–
O=C(CCc1nnco1)c1nc2ccc([N+](=O)[O-])cc2[nH]1	129%	105%	108%	105%	107%	97.6%	–	104%	101%	106%	106%	106%	–	–	93.4%	102%	105%
CC1=C(CCCOC(=O)NCCCl)C2=C(C)C3(CC3)[C@@](C)(O)C(=O)C2=C1	80%	36.9%	28.1%	14.6%	-13.7% (active)	4.17% (active)	99.8%	29.2%	16%	17.5%	84.8%	80.3%	29.8%	28.2%	28.8%	79.2%	–
COc1ccc2c(c1)OC13Oc4cc(OC)ccc4C=C1CCCCC3=C2	97.8%	92.5%	104%	104%	80.8%	99.3%	99.4%	96.9%	67.6%	92%	105%	90.7%	75.2%	73.4%	97.7%	94.8%	–
COC(=O)c1nc(-c2ccccc2)oc1S(=O)(=O)n1nc(C)cc1N	53.2%	95.3%	103%	104%	106%	61%	93.6%	101%	22.5%	69.8%	79.6%	6.13% (active)	60.2%	67.9%	115%	96.3%	–
Cc1c(Cl)cccc1NC(=O)c1sc2nc3c(cc2c1N)CN(Cc1ccccc1)CC3	54.8%	64.2%	75.1%	62.4%	44.2%	52.2%	28.6%	41.4%	56.8%	61.9%	-4.11% (active)	16.8%	16.1%	39.3%	82.9%	30.8%	–
Cc1ccccc1NC(=O)c1sc2nc(C)c(C(C)O)cc2c1N (stereo unspecified)	64.1%	58.1%	87.8%	92.9%	47.5%	57.6%	53.3%	29.4%	54%	57.8%	1.71% (active)	36.8%	21%	22%	67.9%	27.7%	–
Oc1c(CCl)cc(Cl)cc1Cc1cc(Cl)cc(Cc2cc(Cl)cc(CCl)c2O)c1O	4.65% (active)	16.7%	79.8%	48%	36%	37.8%	26.1%	14%	22.1%	23.9%	44.1%	25.5%	8.55% (active)	3.12% (active)	19.5%	23.2%	–
C=C1C(=O)O[C@H]2[C@H]1CC/C(COC(=O)c1c[nH]c3ccccc13)=C\CC[C@@]1(C)O[C@@H]21	-27.4% (active)	5% (active)	-25.3% (active)	-90.6% (active)	68.9%	-56.2% (active)	3.21% (active)	-4.86% (active)	-49.2% (active)	-37.2% (active)	–	-61.4% (active)	-52.7% (active)	-86.1% (active)	-80.9% (active)	-47.4% (active)	–
c1ccc(-c2n(Cc3ccc4ccccc4n3)cc[n+]2Cc2ccc3ccccc3n2)cc1	0.454% (active)	33.6%	70.5%	32.9%	48.9%	33.9%	60.4%	105%	9.75% (active)	28%	–	37.5%	–	–	26.6%	15.8%	–
CC(C)NS(=O)(=O)c1cccc(-c2ccc3c4c(n(CCCN(C)C)c(=O)c3c2)-c2ccccc2C4=O)c1	80.9%	76.4%	117%	101%	104%	90%	99.8%	103%	97.1%	95.6%	92.9%	57.4%	38.8%	-66% (active)	96.8%	93.9%	–
COc1c(O)cc2oc3cc(O[C@@H]4OC(C)[C@@H](O)[C@H](O)C4O)c(CC=C(C)C)c(O)c3c(=O)c2c1CC=C(C)C (stereo partly specified)	73.2%	99.3%	119%	102%	113%	83.9%	98.4%	102%	86.6%	99.3%	97.9%	101%	76%	94.1%	94.8%	87.8%	–
